The source of these data is PubChem BioAssay (EPA / NIEHS).

For orientation: AC50 means the midpoint of the concentration-response curve, whichever way the signal moves.

Where “and” joins values, the source holds several entries; their conditions need not be identical. Equal entries are not always repeated. Calls of active or inactive are those of the source. Rule for the calls: active = hit-call score of the fitted dose curve at least 0.9, where 1 is the maximum; inactive = score below 0.9.

Read-out in this assay: Plasminogen activator inhibitor-1 (PAI1), SERPINE1 (gene 5054)
The assay is described as follows: BSK_hDFCGF_PAI1: BioMAP Diversity Plus: hDFCGF Assay for Plasminogen activator inhibitor-1 (PAI1) Biomarker Activity (AID 2283066). To be noted: primary human foreskin fibroblasts; actives raise or lower the signal. The method, then:
BSK_hDFCGF is a cell-based, multiplexed-readout assay that uses foreskin fibroblast, a human skin primary cell, with measurements taken at 24 hours after chemical dosing in a 96-well plate.BSK_hDFCGF_PAI1 is an assay component measured in the BSK_hDFCGF assay. It measures PAI-1 antibody related to regulation of gene expression using ELISA technology.Data from the assay component BSK_hDFCGF_PAI1 was analyzed into 1 assay endpoint. This assay endpoint, BSK_hDFCGF_PAI1, was analyzed with bidirectional fitting relative to DMSO as the negative control and baseline of activity. Using a type of binding reporter, gain or loss-of-signal activity can be used to understand changes in the signaling as they relate to the gene SERPINE1. Furthermore, this assay endpoint can be referred to as a primary readout, because this assay has produced multiple assay endpoints where this one serves a signaling function. To generalize the intended target to other relatable targets, this assay endpoint is annotated to the cytokine intended target family, where the subfamily is plasmogen activator inhibitor.
The levels of cell surface (or secreted, indicated by the prefix "s") biomarker endpoints were measured by ELISA. Overt cytotoxicity to cells in confluent adherent cultures (all systems other than the BT system) was assessed by measuring total protein levels using sulforhodamine B (SRB) staining in parallel cultures at the time of biomarker measurements, indicated as SRB endpoints. For proliferation assays for adherent cell types, individual cell types are cultured at sub-confluence and relative cell numbers quantified by SRB staining at time points optimized for each system (48 h: 3C and CASM3C systems; 72 h: BT and HDF3CGF systems; 96 h: SAg system). SRB was performed by staining cells with 0.1% SRB after fixation with 10% TCA and reading wells at 560 nm.Viability and proliferation of PBMC (T cells) was quantified by Alamar Blue reduction for the SAg and BT systems. For PBMC viability (referred to as PBMC Cytotoxicity within the assay endpoint names), cells were plated (75,000/well in a 96-well plate) and then chemical samples added for 1 h before addition of activators, SEB and TSST-1 (20 ng/mL final concentration each). Cells were incubated for 90 h. Then, Alamar Blue (20 uL/well) (Invitrogen, Cat DAL1100) was added for 6 h, and the plates were read with a fluorescence microplate reader at 546/580 nm (excitation/emission). For PBMC proliferation, cells were plated and activated as above but incubated for only 16 h prior to addition of Alamar Blue. Plates were read after 6 h.
With `CCNS(=O)(=O)C(F)(F)C(F)(F)C(F)(F)C(F)(F)C(F)(F)C(F)(F)C(F)(F)C(F)(F)F`, the AC50 was 30.1 µM (active) and 23.3 µM (active) and 47.3 µM (active).
On to `c1ccc(N=Nc2ccccc2)cc1`, for which the outcome was inactive.
Same read-out and setting: the result for `CCCCOC(=O)c1ccccc1C(=O)OCc1ccccc1` reads “inactive”; that for `COC(=O)c1ccccc1N`, “inactive”.
For the molecule `C[C@]12C=CC3=C4CCC(=O)C=C4CC[C@H]3[C@@H]1CC[C@@H]2O`, the half-maximal activity concentration (AC50) is 0.164 µM (active).
Take `CC(C)(C)OOC(=O)c1ccccc1`: the half-maximal activity concentration (AC50) is 7.15 µM (active).
Consider `CCC12COCN1COC2`, for which the outcome was inactive.
Turning to `CCOC(=O)[C@]1(c2ccccc2)Oc2ccccc2[C@@H]1N`, the concentration at half-maximal activity (AC50) is 33.6 µM (active).
For `c1ccc(NNc2ccccc2)cc1`, the outcome was inactive.
The same measure, in the same setting: then `Cc1ccc(N)cc1`, with “inactive”; and `CO[C@@H]1[C@H](OC(=O)NC(=O)CCl)CC[C@]2(CO2)[C@H]1[C@@]1(C)O[C@@H]1CC=C(C)C`, with “inactive”.
For the molecule `Cc1ccc([N+](=O)[O-])cc1`, the result was inactive.
Still for that read-out and setting: the result for `Nc1ccc(Cl)cc1N` reads “inactive”; that for `c1ccc(C2CO2)cc1` (stereo not given), “inactive”; that for `Cc1ccc(N)c(N)c1`, “inactive”.
Same read-out and setting: then `CC(C)COC(=O)c1ccccc1C(=O)OCC(C)C`, with “inactive”.
With `Clc1ccc(C(c2ccc(Cl)cc2)C(Cl)(Cl)Cl)cc1`, the half-maximal activity concentration (AC50) is 8.38 µM (active).
As to `[O-][Cl+]O`, the outcome was inactive.
In the case of `O=C(O)C1C2CCC(O2)C1C(=O)O` (stereo not given), the AC50 is 6.83 µM (active).
Regarding `CN(C)c1ccccc1`, the outcome was inactive.
Still for that read-out and setting: the result for `O=C1CCCO1` reads “inactive”.
`Clc1ccc(C(c2ccc(Cl)cc2)C(Cl)Cl)cc1`: the concentration at half-maximal activity (AC50) is 7.29 µM (active).
Take `[As]#[In]`: the result was inactive.
On the same count and under the same terms, the result for `CCCCCCCCOC(=O)c1ccc(C(=O)OCCCCCCCC)c(C(=O)OCCCCCCCC)c1` reads “inactive”; that for `Cn1cc(-c2ccccc2)c(=O)c(-c2cccc(C(F)(F)F)c2)c1`, “inactive”; that for `O=C(Nc1ccccc1)c1ccccc1I`, “inactive”.
Turning to `CNC(=O)Oc1cccc2c1OC(C)(C)C2`, the result was inactive.
In the case of `Clc1ccccc1Cl`, the outcome was inactive.
Turning to `Nc1ccc(Oc2ccc(N)cc2)cc1`, the result was inactive.
The same measure, in the same setting: the result for `CC(C)(C)C(O)(CCc1ccc(Cl)cc1)Cn1cncn1` (stereo not given) reads “inactive”.
On to `COP(=S)(OC)SCN1C(=O)c2ccccc2C1=O`, for which the outcome was inactive.
Still for that read-out and setting: then `O=P(OCCCl)(OCCCl)OCCCl`, with “inactive”.
Turning to `Brc1ccc(Oc2ccccc2)cc1`, the outcome was inactive.
In the case of `COC(=O)Nc1nc2ccccc2[nH]1`, the outcome was inactive.
Same read-out and setting: then `OCCCl`, with “inactive”.
Consider `CCCCCCCCn1sccc1=O`, for which the AC50 was 1.4 µM (active).
Turning to `Oc1ccccc1Cl`, the result was inactive.
For the molecule `OCCOCCO`, the result was inactive.
As to `CC(C)N(Cc1ccccc1)C(=O)C(C)(C)C`, the outcome was inactive.
On to `COc1cc(C=O)cc2c1[C@H](COC(N)=O)[C@]1(OC(C)=O)ON2C[C@H]2[C@@H]1N2C(C)=O`, for which the concentration at half-maximal activity (AC50) is 0.144 µM (active).
